The record followed here is PubChem BioAssay (NCATS).

Test [1] can be described thus: Nrf2 qHTS screen for inhibitors: Validation (AID 493153). Conditions: viability change: measured here: cytotoxicity max response. The method in brief: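 Luminescence from an ARE-firefly luciferase reporter in A549 cells gives Nrf2 inhibition; an earlier CellTiter-Fluor fluorescent read flags cytotoxicity. Cells in 5% FBS OPTI-MEM received compound dilution series for 18-24 h at 37°C.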

A short description of test [2]: qHTS for Inhibitors of Cell Surface uPA Generation: Validation Assay (AID 493164). Also: 0% is about no effect. In outline: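 RAW 264.7 cells (4000/well) were plated overnight, then exposed for 18 h at 37 C, 5% CO2 to compounds in a 7-point 1:5 titration (2.45 nM–38.3 uM final). Intracellular ATP was read by ATP-Lite luminescence.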
Background: In qHTS, concentration-response curves come from the screen itself.

The target of test [3] is Galactokinase (Homo sapiens) (UniProt P51570). Briefly: qHTS Validation Assay for Inhibitors of Human Galactokinase (GALK) (AID 493189). Also: 0% is about no effect. In outline: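 GALK (5 nM) with 35 uM ATP and 100 uM galactose in HEPES pH 8.0 with MgCl2, NaCl, DTT and BSA. Reaction ran 1 h at room temperature. Residual ATP read by Kinase-Glo Plus luminescence.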
Chain of Galactokinase (Homo sapiens) (P51570 whole entry, looked up): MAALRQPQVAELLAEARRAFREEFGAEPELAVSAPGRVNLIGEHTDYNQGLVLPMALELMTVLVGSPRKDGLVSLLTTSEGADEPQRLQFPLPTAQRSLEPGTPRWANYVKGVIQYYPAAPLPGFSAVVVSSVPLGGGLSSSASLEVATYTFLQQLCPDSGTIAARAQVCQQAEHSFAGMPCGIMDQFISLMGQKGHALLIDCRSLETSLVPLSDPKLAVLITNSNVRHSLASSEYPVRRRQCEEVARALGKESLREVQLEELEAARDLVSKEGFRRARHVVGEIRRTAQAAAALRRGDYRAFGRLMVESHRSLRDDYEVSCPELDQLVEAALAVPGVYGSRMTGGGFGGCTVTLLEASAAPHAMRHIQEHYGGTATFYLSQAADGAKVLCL
Test [4] is described as follows: Validation screen for small molecules that induce DNA re-replication in SW480 colon adenocarcinoma cells (AID 504364). Also: 0% is about no effect. In outline: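 250 cells/well; compound pinned in; 48 hr, 37 C, 5% CO2; Hoechst added, 40 min; nuclear fluorescence imaged, 405 ex / 500-530 em; re-replication scored as increase in high-intensity nuclei.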
The target of test [5] is Peptidyl-prolyl cis-trans isomerase NIMA-interacting 1 (Homo sapiens) (UniProt Q13526). Nature of the test: qHTS Validation Assay to Find Inhibitors of Pin1 (AID 504536; active = well fitted inhibition curve with a large enough effect in the polarisation, with a control signal flat, not every such curve was filed as active; the % refers to the polarisation;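 also: 0% = full Pin1 enzyme wells and -100% = no-enzyme wells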). In outline:
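Fluorescence polarization competition: compounds (titration) displace HiFluor-488-labeled Pin1-1b peptide from Pin1 (0.3 uM final) in pH 7.5 HEPES buffer with DTT, 10 min at room temperature; %Activity normalized to no-enzyme wells, curves fitted.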

The target of test [6] is Ubiquitin carboxyl-terminal hydrolase 1 (Homo sapiens) (UniProt O94782). Briefly: Inhibitors of USP1/UAF1: Pilot qHTS (AID 504865).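 Also: rhodamine fluorescence freed from ubiquitin-rhodamine substrate followed over time; top concentration of the series differs between compounds; % is scaled to controls: 0 for no effect and ±100 for the full control effect; nearly all actives have a fitted effect of over 35% in size.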 In outline:
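USP1/UAF1 complex at 1 nM preincubated 15 min at room temperature with compound, then Ub-Rho substrate added at 150 nM final. Fluorescence (480/540 nm) read kinetically in 50 mM HEPES pH 7.8, 0.5 mM EDTA, 1 mM TCEP, 0.1 mg/ml BSA, 0.01% Tween-20.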

The nature of test [7]: qHTS for Inhibitors of ATXN expression: Validation of Cytotoxic Assay (AID 588349). Also: % is scaled to controls: 0 for no effect and ±100 for the full control effect. In outline:
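Read-out: ATP-based luminescence (CellTiter Glo) reflecting viability of HEK293 cells after 72 hr incubation at 37 degrees C with a concentration series of each compound.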

Test [8] can be described thus: qHTS for Inhibitors of ATXN expression: Validation (AID 588378). Also: series mostly up to about 57 µM; % is scaled to controls: 0 for no effect and ±100 for the full control effect; nearly all actives have a fitted effect of over 75% in size. The method in brief:
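HEK293 cells carrying ATXN2-firefly luciferase reporter, treated with compound 24 h at 37 °C. Viability read first by CellTiter-Fluor (405/525 nm), then reporter expression by Bright-Glo luminescence; controls were a known ATXN2 expression inhibitor and a luciferase inhibitor.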

Test [9] addresses Voltage-gated inwardly rectifying potassium channel KCNH2 (Homo sapiens) (UniProt Q12809). Briefly: qHTS Assay for Small Molecule Inhibitors of the Human hERG Channel Activity (AID 588834).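 Also: top concentration of the series differs between compounds; % is scaled to controls: 0 for no effect and ±100 for the full control effect; lower thallium flux fluorescence means stronger hERG block; nearly all actives have a fitted effect of over 50% in size.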 The method in brief:
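U2OS cells BacMam-transduced with hERG, 2000 cells/well, compound ~10 min at 37 °C before stimulation buffer. FluxOR thallium flux fluorescence read kinetically on FDSS; decrease indicates block; AC50 from Hill fits.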

Test [10] concerns the target Glutaminase kidney isoform, mitochondrial (Homo sapiens) (UniProt O94925). Nature of the test: qHTS for Inhibitors of Glutaminase (GLS): LOPAC Validation (AID 624146).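 Also: glutamate product detected by oxidase and peroxidase coupled Amplex red fluorescence gain; series mostly up to about 46 µM; % is scaled to controls: 0 for no effect and ±100 for the full control effect; nearly all actives have a fitted effect of over 60% in size.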 The method in brief: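 Human kidney-isoform GLS in 45 mM KH2PO4 pH 8.2, 0.02% Tween-20, with compound, started with 1mM L-Glutamine (added stock). Glutamate oxidase/HRP/Amplex red coupled fluorescence read at start and after 30 min at RT.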

Test [11] can be described thus: qHTS of Trypanosoma Brucei Inhibitors: LOPAC Validation (AID 624147). Also: 0% is about no effect. The method in brief:
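TbPYK + substrate in 50 mM TEA pH 7.2, 100 mM KCl, 10 mM MgCl2, 0.05% BSA, 0.01% Tween-20; cpd pinned; ADP 130 uM final; 45 min RT; Kinase-Glo Plus 10 min; luminescence endpoint.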

For test [12], the target named is Glucagon-like peptide 1 receptor (Homo sapiens) (UniProt P43220). Briefly: qHTS of GLP-1 Receptor Agonists: LOPAC Validation (AID 624148).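 Also: luminescence from a luciferase reporter switched on by cAMP; 0% is about no effect; higher luminescence signal means agonism.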 The method in brief:
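Agonism scored as increased luciferase luminescence driven by cAMP in HEK293 clones carrying GLP-1R. Cells settled 12 hours, received compound for 4-6 hr at 37 deg C, 5% CO2, and were read after 12 min detection reagent at RT.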

The nature of test [13]: qHTS of Nrf2 Activators: LOPAC Validation (AID 624149). Also: 0% is about no effect. In outline:
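Luminescence read-out of ARE-luciferase activation: AREc32_Fluc cells treated with compounds for 24 hr at 37 deg C, then lysed with Steady-Glo for 30 min at room temperature before reading.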

A short description of test [14]: HTS Assay for Allosteric Antagonists of the Human D2 Dopamine Receptor: Hit Validation in HTRF (AID 624455).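 Also: stable D1 dopamine receptor cell line scored for blocking the D1 response; % is scaled to controls: 0 for no effect and ±100 for the full control effect.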 The method in brief:
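First, antagonism was screened by calcium flux in a force-coupled, inducible Hek293 Trex D2 line challenged with EC80 dopamine. Hits then went into an HTRF assay in cells stably expressing D1, testing inhibition of the D1 response.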
For orientation: TR-FRET usually uses a lanthanide donor and a delayed reading to cut background.

Test [15] concerns the target Arylsulfatase A (Homo sapiens) (UniProt P15289). Nature of the test: qHTS screen for enhancers of Arylsulfatase A (ASA1): LOPAC Validation Assay (AID 720538). Also: 0% is about no effect. The method in brief:
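SV40-transformed fibroblasts from an MLD patient (ASA-I179S) were treated with compound for 48 h at 37 C. They were then lysed with 0.5 mM pNCS substrate (final) for 14 h at room temperature and stopped with NaOH; signal read by fluorescence (Ex 525/Em 598 nm), with increase denoting enhanced activity.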

A short description of test [16]: qHTS for compounds that reverse cellular toxicity of Amyloid beta (A-beta) peptide in yeast: LOPAC Validation Assay (AID 720559).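 Also: plate controls were DMSO for no effect and equimolar ferric chloride plus clioquinol rescue for full effect.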 In outline:
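Yeast expressing toxic A-beta grown with pinned compounds at 30 C for 48 hr. Growth measured as absorbance at 600 nm; data normalized to DMSO and to an equimolar FeCl3/clioquinol mixture as positive control.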

A short description of test [17]: qHTS for Activators of Parkin Expression: LOPAC Validation Assay (NLuc Reporter) (AID 720572;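 also: 0% = DMSO and 100% = positive control compound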). In outline: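 Parkin promoter-driven FLuc/NLuc neuronal reporter cells; 24 h plating, 7-pt dose response, 24 h at 37 C/5% CO2; FLuc then NanoLuc reagent, 10 min each, luminescence; DMSO/positive control normalized.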
Test [18] concerns the target Hexokinase-4 (Homo sapiens) + Glucokinase regulatory protein (Homo sapiens) (UniProt P35557+Q14397). Nature of the test: qHTS assay for inhibitors of recombinant human GCK-GKRP interaction: Diaphorase-coupled assay (AID 743205). The method in brief: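 Compounds pre-incubated 20 min with substrate, then 10 nM GST-GCK with 10 nM FLAG-GKRP added. GCK activity coupled via G6PDH and diaphorase to resorufin (5 mM glucose, 0.4 mM ATP, 0.15 mM NADP+, pH 7.6), read kinetically over 30 minutes at Ex 525/Em 590 nm.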

Records with an inconclusive call do not appear. Activity calls are given as the source filed them. Unless noted, calls follow the shape of the dose curve; as a rule, active = well fitted curve in the direction sought with a large enough effect; inconclusive = small, poorly fitted or top-dose-only effect, or another doubt; inactive = no such curve, though single readings can be large; an effect the other way counts as inactive or inconclusive.

Chain of Peptidyl-prolyl cis-trans isomerase NIMA-interacting 1 (Homo sapiens) (Q13526 whole entry, looked up): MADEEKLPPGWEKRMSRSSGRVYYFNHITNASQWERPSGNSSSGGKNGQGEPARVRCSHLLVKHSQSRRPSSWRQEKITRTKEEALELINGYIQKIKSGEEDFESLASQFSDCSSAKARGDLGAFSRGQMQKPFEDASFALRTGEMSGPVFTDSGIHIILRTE
Chain of Glucagon-like peptide 1 receptor (Homo sapiens) (P43220 whole entry, looked up): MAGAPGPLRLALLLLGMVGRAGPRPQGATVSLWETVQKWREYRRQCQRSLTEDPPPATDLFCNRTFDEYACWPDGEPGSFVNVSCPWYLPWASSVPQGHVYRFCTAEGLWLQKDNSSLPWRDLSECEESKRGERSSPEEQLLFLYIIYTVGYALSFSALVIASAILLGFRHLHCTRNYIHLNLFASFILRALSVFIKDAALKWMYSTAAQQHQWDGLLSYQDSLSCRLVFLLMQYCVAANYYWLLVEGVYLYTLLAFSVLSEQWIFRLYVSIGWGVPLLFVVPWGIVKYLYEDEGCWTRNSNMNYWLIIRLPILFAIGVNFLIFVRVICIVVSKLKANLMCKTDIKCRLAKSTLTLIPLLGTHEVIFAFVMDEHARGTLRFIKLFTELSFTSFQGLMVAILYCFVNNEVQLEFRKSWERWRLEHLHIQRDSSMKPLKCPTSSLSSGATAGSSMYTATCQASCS
Chain of Ubiquitin carboxyl-terminal hydrolase 1 (Homo sapiens) (O94782 whole entry, looked up): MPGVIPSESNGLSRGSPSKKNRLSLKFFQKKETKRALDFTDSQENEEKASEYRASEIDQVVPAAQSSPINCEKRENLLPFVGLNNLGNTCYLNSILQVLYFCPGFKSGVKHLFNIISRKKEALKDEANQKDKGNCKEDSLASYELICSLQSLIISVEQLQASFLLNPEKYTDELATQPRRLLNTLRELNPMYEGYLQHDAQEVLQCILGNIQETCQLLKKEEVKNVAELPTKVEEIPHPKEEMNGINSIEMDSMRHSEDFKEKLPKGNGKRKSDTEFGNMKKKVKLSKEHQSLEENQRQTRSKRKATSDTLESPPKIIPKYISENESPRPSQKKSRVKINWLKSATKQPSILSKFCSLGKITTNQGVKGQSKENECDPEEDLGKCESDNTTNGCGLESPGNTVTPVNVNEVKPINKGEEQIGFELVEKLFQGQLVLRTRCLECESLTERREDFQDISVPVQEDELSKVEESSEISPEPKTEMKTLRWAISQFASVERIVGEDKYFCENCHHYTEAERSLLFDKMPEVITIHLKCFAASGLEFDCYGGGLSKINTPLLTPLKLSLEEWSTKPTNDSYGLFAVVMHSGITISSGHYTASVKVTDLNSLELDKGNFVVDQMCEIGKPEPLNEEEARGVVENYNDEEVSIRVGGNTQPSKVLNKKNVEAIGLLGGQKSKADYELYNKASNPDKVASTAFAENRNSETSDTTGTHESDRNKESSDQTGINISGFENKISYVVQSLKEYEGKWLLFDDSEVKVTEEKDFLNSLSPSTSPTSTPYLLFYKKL
Chain of Voltage-gated inwardly rectifying potassium channel KCNH2 (Homo sapiens) (Q12809 whole entry, looked up): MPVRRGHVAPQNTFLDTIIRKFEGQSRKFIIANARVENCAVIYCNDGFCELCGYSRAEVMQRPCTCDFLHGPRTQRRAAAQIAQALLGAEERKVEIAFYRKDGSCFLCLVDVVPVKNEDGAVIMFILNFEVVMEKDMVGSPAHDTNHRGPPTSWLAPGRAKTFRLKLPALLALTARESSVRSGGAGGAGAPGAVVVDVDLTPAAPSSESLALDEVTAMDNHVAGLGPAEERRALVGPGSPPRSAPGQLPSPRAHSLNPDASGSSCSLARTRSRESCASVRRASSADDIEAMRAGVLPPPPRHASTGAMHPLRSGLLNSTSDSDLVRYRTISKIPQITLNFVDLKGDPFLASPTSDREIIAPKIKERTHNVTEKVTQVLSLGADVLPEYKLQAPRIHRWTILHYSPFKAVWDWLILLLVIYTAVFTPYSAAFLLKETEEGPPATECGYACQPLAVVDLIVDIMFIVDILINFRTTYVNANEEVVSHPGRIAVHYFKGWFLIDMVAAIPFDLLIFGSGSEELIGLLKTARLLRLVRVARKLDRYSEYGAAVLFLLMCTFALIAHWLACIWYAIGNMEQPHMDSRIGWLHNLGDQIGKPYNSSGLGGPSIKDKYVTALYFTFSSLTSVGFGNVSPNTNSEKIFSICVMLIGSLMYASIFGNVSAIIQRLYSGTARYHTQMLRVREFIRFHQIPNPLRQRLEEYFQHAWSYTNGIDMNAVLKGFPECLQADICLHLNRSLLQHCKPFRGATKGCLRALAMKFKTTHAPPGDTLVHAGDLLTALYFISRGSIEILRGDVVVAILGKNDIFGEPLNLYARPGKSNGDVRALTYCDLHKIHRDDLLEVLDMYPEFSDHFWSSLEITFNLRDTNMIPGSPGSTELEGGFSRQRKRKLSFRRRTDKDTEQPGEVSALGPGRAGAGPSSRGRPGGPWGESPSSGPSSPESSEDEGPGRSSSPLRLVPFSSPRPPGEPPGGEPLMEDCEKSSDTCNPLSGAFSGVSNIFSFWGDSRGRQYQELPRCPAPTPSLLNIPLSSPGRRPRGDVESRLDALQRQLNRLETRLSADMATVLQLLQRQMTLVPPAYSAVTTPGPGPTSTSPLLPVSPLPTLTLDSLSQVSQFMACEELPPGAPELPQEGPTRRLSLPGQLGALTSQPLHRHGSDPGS
Chain of Glutaminase kidney isoform, mitochondrial (Homo sapiens) (O94925 whole entry, looked up, canonical isoform): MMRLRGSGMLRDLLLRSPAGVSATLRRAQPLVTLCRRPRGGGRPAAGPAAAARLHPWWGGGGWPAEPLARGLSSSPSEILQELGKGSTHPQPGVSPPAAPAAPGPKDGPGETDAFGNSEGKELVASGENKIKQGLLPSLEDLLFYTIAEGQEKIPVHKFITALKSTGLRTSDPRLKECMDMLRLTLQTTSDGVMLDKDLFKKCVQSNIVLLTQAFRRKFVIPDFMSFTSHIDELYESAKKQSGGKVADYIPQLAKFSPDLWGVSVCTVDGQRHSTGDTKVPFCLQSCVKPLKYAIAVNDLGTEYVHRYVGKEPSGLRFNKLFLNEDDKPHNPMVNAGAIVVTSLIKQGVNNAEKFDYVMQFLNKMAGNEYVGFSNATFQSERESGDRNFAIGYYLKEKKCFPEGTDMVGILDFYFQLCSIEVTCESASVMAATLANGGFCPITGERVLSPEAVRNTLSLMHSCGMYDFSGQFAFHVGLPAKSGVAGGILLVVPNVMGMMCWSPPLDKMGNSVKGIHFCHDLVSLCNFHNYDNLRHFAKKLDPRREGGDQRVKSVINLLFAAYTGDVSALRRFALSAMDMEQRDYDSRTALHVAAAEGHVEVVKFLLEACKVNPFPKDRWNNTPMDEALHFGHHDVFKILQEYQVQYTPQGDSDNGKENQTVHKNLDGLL
Chain of Arylsulfatase A (Homo sapiens) (P15289 whole entry, looked up): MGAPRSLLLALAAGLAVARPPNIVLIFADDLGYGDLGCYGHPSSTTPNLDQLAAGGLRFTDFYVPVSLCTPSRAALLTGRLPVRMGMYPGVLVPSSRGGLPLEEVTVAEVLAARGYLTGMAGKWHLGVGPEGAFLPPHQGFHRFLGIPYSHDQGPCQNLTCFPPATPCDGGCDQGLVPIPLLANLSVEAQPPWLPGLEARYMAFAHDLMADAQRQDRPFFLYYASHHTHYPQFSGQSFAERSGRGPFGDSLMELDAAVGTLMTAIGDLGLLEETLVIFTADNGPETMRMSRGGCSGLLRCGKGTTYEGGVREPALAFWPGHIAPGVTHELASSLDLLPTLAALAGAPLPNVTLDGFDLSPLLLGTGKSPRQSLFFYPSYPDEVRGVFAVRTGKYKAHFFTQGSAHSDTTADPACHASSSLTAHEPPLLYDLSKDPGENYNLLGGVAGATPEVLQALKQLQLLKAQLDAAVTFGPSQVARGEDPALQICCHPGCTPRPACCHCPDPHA

With `Cc1cccc(/C=C/c2ccccc2)n1`, the viability change in test [1] was -2.71%. Also, the compound was classed as inactive in [2], in test [3], in [4], in test [11], in [12] and in test [13]. The outcome in [14], in test [16], in test [17] and in test [18] was inactive. Moreover, the Potency result in test [5], in [6], in test [7], in test [8], in [9] and in test [10] was “inactive” in each case. In addition, the Potency result in test [15] was “inactive”.
